Target: T1, Aspartate--tRNA(Asp/Asn) ligase (Mycobacterium tuberculosis (strain ATCC 25618 / H37Rv)) (UniProt P9WFW3)
T1 sequence (whole entry): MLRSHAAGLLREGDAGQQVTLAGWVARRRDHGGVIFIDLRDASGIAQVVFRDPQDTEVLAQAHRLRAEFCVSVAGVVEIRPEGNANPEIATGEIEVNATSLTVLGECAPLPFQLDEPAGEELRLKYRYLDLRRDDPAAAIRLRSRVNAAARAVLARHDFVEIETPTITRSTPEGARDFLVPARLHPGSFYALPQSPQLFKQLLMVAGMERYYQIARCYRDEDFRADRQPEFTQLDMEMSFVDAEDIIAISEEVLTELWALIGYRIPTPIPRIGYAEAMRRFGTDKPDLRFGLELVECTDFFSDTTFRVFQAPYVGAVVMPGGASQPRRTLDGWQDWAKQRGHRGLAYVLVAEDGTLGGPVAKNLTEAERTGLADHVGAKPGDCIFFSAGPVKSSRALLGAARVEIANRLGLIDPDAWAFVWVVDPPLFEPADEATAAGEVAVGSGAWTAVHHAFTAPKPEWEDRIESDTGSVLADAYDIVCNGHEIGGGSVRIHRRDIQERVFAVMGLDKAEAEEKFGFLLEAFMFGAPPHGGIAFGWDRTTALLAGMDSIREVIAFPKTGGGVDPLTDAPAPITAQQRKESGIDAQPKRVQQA
Experiment: Assay for Asp RNA synthetase-1 from Mycobacterium tuberculosis
Assay type: functional
Parameters: scale not given: in the data most compounds retested in dose-response had high values
Settings: 30 µM

SMILES | Percent Effect
CCOCCN1CCN(Cc2nnc(C3CC3)o2)CC1CC (stereo not given) | 1.06%
CCOc1ccnc(N2CCN(C(=O)c3cc(Cl)c[nH]3)CC2)n1 | -2.48%
CCN(CC)c1ccc(C(=O)NCc2cccnc2-n2cncn2)cn1 | 6%
COc1cc(C)nc(N2CCN(C(=O)CCc3cscn3)CC2)n1 | -2.13%
COCC1CN(S(C)(=O)=O)Cc2ncn(CC3CC3)c21 (stereo not given) | -3.82%
Cc1nc(CN2CCOC(Cn3cncn3)C2)nc2ccccc12 (stereo not given) | -2.91%
Cc1nc(C2CCN(C(=O)c3cccnc3)CC2)c2sccn12 | 2.04%
CNC(=O)C(C)(C)NC(=O)c1cc(OCC2CCC2)cc(C(=O)OC)c1 | 9.31%
Cc1csc(N2CCN(C(=O)CCC(=O)c3ccc(C)s3)CC2)n1 | -2.27%
Cc1cc2c(=O)n3c(nc2s1)CCN(Cc1cnn(C)c1C)CC3 | -4.72%
CCN(C(=O)CCCOc1ccccc1F)c1ccncc1 | -2.34%
Cc1ccc(CNC(=O)Nc2nnc(C)s2)cn1 | 4.24%
CCc1noc(C(C)N2CCN(c3ccc(C#N)cn3)CC2)n1 (stereo not given) | -2.49%
Nc1cc(N2CCCC2c2cnccn2)ncn1 (stereo not given) | 6.36%
COc1ccccc1OCCN1CCCC(c2cc(C(N)=O)[nH]n2)C1 (stereo not given) | 0.0735%
CCc1ncc2c(n1)CN(Cc1nnc(C)o1)CC2 | -4.37%
Cc1ccc(CNC(c2ccccc2)c2nccn2C)cc1C (stereo not given) | 1.11%
CCn1cnnc1C1CCN(C(=O)c2cnc(C3CC3)s2)CC1 | -8.99%
O=C1COc2ccc(C(=O)NS(=O)(=O)c3ccc(F)cc3F)cc2N1 | 0.0843%
CNC(=O)N1CC[C@H]2N(C)CC[C@@]2(C(=O)Nc2ccccc2)CC1 | -8.12%

Source: ChEMBL document CHEMBL3988442, “University of Dundee, Small-Polar-MMV Screening Library” (2021)
